# Compounds with a hit are over-represented: about 19% of the library has one in this group of screens.
# HT1080 IDH1KD tx = kills HT-1080 cells with IDH1 knockdown; HT-1080 IDH1 knockdown viability, ATP luminescence, 48 h; actives 2% (n = 360,000); Potency, µM (titrated, usually from 46.1 µM), usual class: cytotoxic
#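 CellTiter-Glo luminescence after 48 h compound exposure at 37 degrees C of IDH1-knockdown HT-1080 cells in 5% FBS RPMI. %Activity scaled between DMSO wells and cell-free media wells, with curves fitted and assigned curve classes.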
# TDP1 cell noCPT = qHTS for Inhibitors of human tyrosyl-DNA phosphodiesterase 1 (TDP1): qHTS in cells in absence of CPT; AID 686978, 2013; Potency, µM (highest dose often 46.2 µM), hits mostly inhibitors; DT40 Tdp1-/- hTDP1 cells, no CPT, ATP luminescence, 48 h; actives 15% (n = 420,000); note: nearly all actives have a fitted effect of over 55% in size
#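 Growth of hTDP1-complemented DT40 Tdp1-knockout cells is measured by ATP luminescence after at least 48 hr compound exposure at 37 °C, with DMSO substituting for the 20 nM CPT used in the parallel screen.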
# HT1080-NT tox = kills 2HG-producing HT-1080-NT fibrosarcoma cells. HT-1080-NT fibrosarcoma viability, CellTiter-Glo ATP luminescence, 48 h. Potency, µM (highest dose often 46.1 µM), usual class: cytotoxic. actives 1.6% (n = 360,000);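 note: NT is the 2HG producing partner of a matched IDH1 knockdown line; nearly all actives have a fitted effect of over 55% in size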
#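 Compounds were tested in concentration-response format on HT-1080-NT cells for 48 hours at 37 degrees C. Cell viability came from CellTiter-Glo luminescence; curves were classified by r2, response magnitude and activity.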
# IL1B secr inh = inflammasome signaling inhibition, IL-1 beta readout. THP-1 LPS/ATP IL-1B secretion, AlphaLISA, 16 h; stronger effect = lower value. activity change, % at 57.5 µM. actives 4.7% (n = 360,000); in the data active = activity change below about -50%; inconclusive = mostly about -30% to -49%
#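 THP-1 cells pretreated 1 hr with compounds (up to 57.5 uM final), then stimulated with LPS (250 ng/mL final) plus ATP (1.25 mM final); secreted IL-1B measured by AlphaLISA after 16 hr, decreased signal indicating inhibition.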
# DT40 TDP1 CPT = growth inhibition of DT40 Tdp1-/-;hTDP1 cells with camptothecin (screen for TDP1 inhibitors). chicken DT40 Tdp1-/-;hTDP1 cells + 20 nM CPT, ATP luminescence, 48 h. Potency, µM (doses to about 46.2 µM), usual class: inhibitors. actives 12% (n = 420,000). AID 686979; note: nearly all actives have a fitted effect of over 55% in size
#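 Chicken DT40 Tdp1-/- cells complemented with human TDP1, 400 cells/well, exposed to compounds plus 20 nM camptothecin for at least 48 h at 37 C; viability read as ATP content by CellTiter-Glo luminescence.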
# A number is an active result; 0 = inactive; ? = inconclusive; - = not tested or not shown; [ ] = dose if it differs, or a comment. Unless noted, calls come from the whole dose curve; as a rule, active = well fitted curve in the direction sought with a large enough effect; inconclusive = small, poorly fitted or top-dose-only effect, or another doubt; inactive = no such curve, though single readings can be large; an effect the other way counts as inactive or inconclusive.
SMILES,HT1080 IDH1KD tx,TDP1 cell noCPT,HT1080-NT tox,IL1B secr inh,DT40 TDP1 CPT
O=C(NC1CCN(Cc2ccccc2)CC1)c1ccc(I)cc1,-,0,-,-,0
CCOC(=O)c1cc2c(=O)n3cccc(C)c3nc2n(CCOC)c1=NC(C)=O,0,0,0,-,0
Cn1nnnc1SCCCNCc1cccc(OCc2ccccc2Cl)c1,-,16µM,-,-,18µM
COc1ccccc1CNC(=O)CSc1nc(-c2ccccc2)cn1N,0,0,0,0,?
Cc1cc(Cl)c(S(N)(=O)=O)cc1OCC(=O)NC1CCCCC1,0,0,0,0,0
COc1cccc(-c2nnc(-c3ccc(C)o3)o2)c1,0,0,0,0,0
CC(=O)Nc1cccc(-c2ccnc3c2CC(C)(C(=O)Nc2cccc(Oc4ccccc4)c2)O3)c1 (centres undefined),?,20.6µM,?,0,16.4µM
COc1ccc(OC)c(C(=O)c2c(C)oc3cc(Br)c(O)c(CN(C)C)c23)c1,0,21µM,0,0,?
O=C(NC1CC1)c1ccc2c(c1)N(Cc1ccc(Cl)cc1)CCS2,0,?,0,0,?
C=C1C(=O)[C@]23C[C@H]1CCC2[C@]1(C)CCC[C@@](C)(C(=O)O)C1C[C@@H]3O (some centres undefined),2.3µM,1.6µM,4.1µM,-121,1.5µM
C=CCn1c(COc2ccccc2)nc2ccccc21,0,23µM,0,0,?
O=C1c2ccccc2C(=O)N1C(CO)C(O)c1ccc([N+](=O)[O-])cc1 (centres undefined),0,0,0,0,0
Cn1c(/C=C/c2cccc([N+](=O)[O-])c2)c([N+](=O)[O-])c(=O)n(C)c1=O,?,14.6µM,0,-107.1,?
COC(=O)CN(Cc1ccccc1)S(=O)(=O)c1ccc(OC)c(OC)c1,0[9.24 µM],0,0,0,0
Cc1ccc(S(=O)(=O)Nc2ccc(-c3csc(-c4ccccc4)n3)cc2)cc1,0,?,0,-97,?
CC1(C(=O)NS(C)(=O)=O)CCN1C(=O)CC(c1ccccc1)c1ccccc1 (centres undefined),0,0,0,0,0
CCOC(=O)C1(Cc2cccc(OC)c2)CCCN(Cc2cc(OC)c(O)c(OC)c2)C1 (centres undefined),0,0,0,?,?
CC(O)(c1ccc(F)c(F)c1)c1nc(-c2ccc(Cl)cc2)cs1 (centres undefined),23µM,?,?,0,?
Cc1nn2c(=O)[nH]cnc2c1Cl,0,0,0,0,0
COC(CNC(=O)c1ccc2nc(-c3ccccc3)c(-c3ccccc3)nc2c1)OC,0,11.6µM,0,?,?
CN(C)c1ccc(Nc2ncnc3c2c(-c2ccccc2)cn3-c2cccc(Cl)c2)cc1,-,?,-,-,0
Cc1ccc(CNc2ncnc3cc(Cl)ccc23)cc1,23µM,18µM,?,0,26µM
O=C(NCC(=O)N(c1ccccc1F)C(C(=O)NC1CCCC1)c1cccnc1)c1ccco1 (centres undefined),0,0,0,0,0
CCOC(=O)CSc1nc2ccc(NC(=O)c3cccc(F)c3)cc2s1,-,0,-,-,0
CCN(Cc1ccccc1)S(=O)(=O)c1ccc(C(=O)N(CCCN(C)C)c2nc3cc(OC)ccc3s2)cc1,?,23µM,?,-100,?
C=C1CC[C@@H]2[C@](C)(CO)[C@H](O)CC[C@@]2(C)[C@@H]1C/C=C1/C(=O)OCC1O (some centres undefined),?,8.2µM,?,-87,15µM
COC(=O)/C=C1\OCc2cc(OC)c(OCc3ccccc3)cc21,0,21µM,0,0,?
Cc1ccc(C(=O)c2cnc3ccccc3c2-c2ccccc2)cc1,0,23µM,0,0,?
COc1ccc(-n2nnnc2SCC(=O)Nc2ccc(OC)cc2OC)cc1,0,0,0,0,0
COc1cccc(S(=O)(=O)N(C)C[C@H]2Oc3ncc(Br)cc3C(=O)N([C@@H](C)CO)C[C@@H]2C)c1,0,?,0,0,?

# Screens from PubChem BioAssay.
